Data reported in the supplement of paper PMC8285479.
Structures can show the parent of a compound that is named as a salt. ± gives the standard deviation of the averaged measurements. In all, about 1,900 compounds were measured (“normalised cell viability (NPI; 0 = phenylarsine oxide control, 1 = DMSO control)”: median about 1, lowest 2% from about 0.039 on). The entries come from a sample that favours the lowest values as a whole.

Test system: NCI-H1944
Test: normalised cell viability (NPI; 0 = phenylarsine oxide control, 1 = DMSO control) (fraction of DMSO control); NCI-H1944 is a non-small cell lung cancer line; higher = more viable cells (less compound toxicity)
Conditions: 6 days
[1] = glucocorticoid arm: hydrocortisone 2.75 uM co-treatment, compound 1 µM
[2] = glucocorticoid arm: hydrocortisone 2.75 uM co-treatment, compound 5 µM
[3] = glucocorticoid arm: hydrocortisone 2.75 uM pre-treated 2 days and continued, compound 1 µM
[4] = glucocorticoid arm: hydrocortisone 2.75 uM pre-treated 2 days and continued, compound 5 µM
[5] = glucocorticoid arm: vehicle, compound 1 µM
[6] = glucocorticoid arm: vehicle, compound 5 µM
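Also: CTB read-out in 384-well plates, triplicate wells, NPI normalised per plate against 1 µM phenylarsine oxide (0) and 0.1% DMSO (1) controls.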

Row | SMILES | normalised cell viability [1] | normalised cell viability [2] | normalised cell viability [3] | normalised cell viability [4] | normalised cell viability [5] | normalised cell viability [6]
1 | CN1CCN(c2ccc([N+](=O)[O-])c3no[n+]([O-])c23)CC1 | 0.984 ± 0.015 | 1.04 ± 0.011 | 0.993 ± 0.0076 | 1.01 ± 0.01 | 0.984 ± 0.011 | 0.988 ± 0.01
2 | O=C(N[C@H]1CN2CCC1CC2)c1ccc(Cl)cc1 | 1.02 ± 0.01 | 1.01 ± 0.022 | 1.023 ± 0.0058 | 1.02 ± 0.015 | 0.998 ± 0.0035 | 1.013 ± 0.0058
3 | O=c1[nH]c2ccc(Cl)cc2c(N[C@@H]2CN3CCC2CC3)c1-c1nc2ccccc2[nH]1 | 0.43 ± 0.0081 | 0.0244 ± 0.0034 | 0.717 ± 0.02 | 0.0576 ± 0.015 | 0.0195 ± 0.0053 | 0.00294 ± 0.0014
4 | C[C@@]12N[C@@H](Cc3ccccc31)c1ccccc12 [(-)-MK-801 hydrogen maleate] | 1.01 ± 0.01 | 1.02 ± 0.026 | 1.013 ± 0.0058 | 1.05 ± 0.094 | 0.992 ± 0.0092 | 1 ± 0.017
5 | C[C@@]12N[C@@H](Cc3ccccc31)c1ccccc12 [(-)-MK 801 Maleate] | 1.023 ± 0.0058 | 1.02 | 1.02 ± 0.011 | 1.03 ± 0.015 | 1.01 | 1.01
6 | CC1Cc2cc3c(cc2C(c2ccc(N)cc2)=NN1)OCO3 (configuration not stated) | 1.01 ± 0.01 | 1.02 ± 0.021 | 1.01 | 1.01 ± 0.037 | 0.9943 ± 0.0035 | 0.9943 ± 0.006
7 | COc1ccc2c(c1)[C@@]13CCCC[C@H]1[C@@H](C2)NCC3 [3-Methoxymorphinan hydrochloride] | 1.013 ± 0.0058 | 0.989 ± 0.03 | 1.02 ± 0.015 | 1.06 ± 0.058 | 1.003 ± 0.0058 | 1.01 ± 0.01
8 | CC1(C(=O)O)C2CCC(O2)C1(C)C(=O)O (configuration not stated) [Cantharidic Acid] | 0.983 ± 0.016 | 0.0223 ± 0.0017 | 1.06 ± 0.015 | 0.137 ± 0.087 | 0.965 ± 0.025 | 0.0108 ± 0.0036
9 | O=C(O)[C@@H]1[C@H](C(=O)O)[C@H]2CC[C@@H]1O2 [Endothall] | 1.01 ± 0.01 | 1.05 ± 0.01 | 1.007 ± 0.0058 | 1.07 ± 0.015 | 0.9967 ± 0.0025 | 1.007 ± 0.0058
10 | C[C@@H]1O[C@H](C[N+](C)(C)C)C[C@H]1O (racemic) [(±)-Muscarine chloride] | 1.02 ± 0.011 | 1.03 ± 0.035 | 1.01 ± 0.015 | 1.05 ± 0.085 | 0.9963 ± 0.0047 | 1 ± 0.014
11 | OC1CCCCC1N1CCC(c2ccccc2)CC1 (racemic) [(±)-Vesamicol hydrochloride] | 0.9747 ± 0.0049 | 0.91 ± 0.021 | 0.875 ± 0.21 | 0.978 ± 0.022 | 0.9897 ± 0.0025 | 0.9897 ± 0.0076
12 | CC[C@@]1(O)C(=O)OCc2c1cc1n(c2=O)Cc2cc3ccccc3nc2-1 [(S)-(+)-Camptothecin] | 0.066 ± 0.014 | 0.00107 ± 0.0017 | 0.328 ± 0.025 | 0.0202 ± 0.0036 | 0.0279 ± 0.0022 | -0.000721 ± 0.0022
13 | Cc1ccccc1-n1c(Cn2cnc3c(N)ncnc32)nc2cccc(C)c2c1=O | 1.003 ± 0.0058 | 1.02 ± 0.028 | 1 ± 0.015 | 1.02 ± 0.031 | 1 ± 0.017 | 1.01 ± 0.011
14 | C=CCN1CC[C@]23CCCC[C@H]2[C@H]1Cc1ccc(O)cc13 [Levallorphan tartrate] | 1 ± 0.0089 | 1 ± 0.023 | 1.003 ± 0.0058 | 1.06 ± 0.064 | 0.9917 ± 0.0025 | 0.863 ± 0.23
15 | N=C(NCCC[C@H](N)C(=O)O)N[N+](=O)[O-] [NG-Nitro-L-arginine] | 1.003 ± 0.0058 | 1.01 ± 0.022 | 1.01 ± 0.017 | 0.86 ± 0.24 | 1 ± 0.012 | 1.001 ± 0.0085
16 | C=CCN1CCc2cccc3c2[C@H]1Cc1ccc(O)c(O)c1-3 [R(-)-N-Allylnorapomorphine hydrobromide] | 0.992 ± 0.0052 | 0.949 ± 0.0089 | 0.988 ± 0.011 | 0.968 ± 0.02 | 0.9917 ± 0.0042 | 0.9757 ± 0.0015

Row | SMILES | normalised cell viability [1] | normalised cell viability [2] | normalised cell viability [3] | normalised cell viability [4] | normalised cell viability [5] | normalised cell viability [6]
17 | CNc1ccc2oc(C[C@H]3O[C@@]4(CC[C@H]3C)O[C@H]([C@H](C)C(=O)c3ccc[nH]3)[C@H](C)C[C@H]4C)nc2c1C(=O)O [Calcimycin] | 0.909 ± 0.018 | 0.0265 ± 0.002 | 1.01 ± 0.013 | 0.0205 ± 0.0037 | 0.91 ± 0.036 | 0.0377 ± 0.014
18 | NC(CCCCCP(=O)(O)O)C(=O)O (racemic) [(±)-2-Amino-7-phosphonoheptanoic acid] | 0.98 ± 0.012 | 0.9763 ± 0.0025 | 0.9903 ± 0.005 | 0.97 ± 0.013 | 0.9873 ± 0.004 | 0.972 ± 0.0072
19 | COc1cc(C(O)CN)ccc1O (racemic) [(±)-Normetanephrine hydrochloride] | 0.9973 ± 0.0025 | 1.01 ± 0.021 | 1.01 ± 0.01 | 0.867 ± 0.27 | 0.9953 ± 0.0045 | 1 ± 0.016
20 | C[C@H]1OC[C@@H](C[N+](C)(C)C)O1 [(+)-cis-Dioxolane] | 1.017 ± 0.0058 | 1.02 ± 0.01 | 1 ± 0.018 | 1.04 ± 0.081 | 1.01 ± 0.01 | 1.006 ± 0.0063
21 | COc1ccc2c3c1O[C@H]1C(=O)CC[C@@]4(O)C(C2)N(CC2CC2)CCC314 (some centres not stated) [3-Methoxynaltrexone hydrochloride] | 0.9917 ± 0.0068 | 0.99 ± 0.018 | 0.985 ± 0.013 | 1.02 ± 0.07 | 0.9977 ± 0.0025 | 0.998 ± 0.013
22 | c1ccc(C2(c3ccccc3)CC2C2=NCCN2)cc1 (configuration not stated) [Cibenzoline succinate] | 0.992 ± 0.013 | 0.994 ± 0.027 | 1.003 ± 0.0058 | 1.02 ± 0.078 | 1.007 ± 0.0058 | 1.01 ± 0.01
23 | CN1CCCCC1Cn1cc(C(=O)c2cc([N+](=O)[O-])ccc2I)c2ccccc21 (configuration not stated) | 1.02 ± 0.015 | 0.99 ± 0.026 | 1.04 ± 0.01 | 1.01 ± 0.029 | 1.013 ± 0.0058 | 1.001 ± 0.0081
24 | CCCN1CC[C@@H]2c3cc(O)ccc3CC[C@@H]21 (racemic) [cis(+/-)-8-OH-PBZI hydrobromide] | 0.993 ± 0.011 | 0.975 ± 0.021 | 1.01 | 1.02 ± 0.092 | 0.9937 ± 0.0071 | 1.007 ± 0.0058
25 | C[C@H]1CNCCc2ccc(Cl)cc21 [Lorcaserin HCl] | 1.003 ± 0.0064 | 1.02 ± 0.029 | 1 ± 0.019 | 1.02 ± 0.029 | 1.003 ± 0.0061 | 0.998 ± 0.0035
26 | N[C@@H](Cn1ccc(=O)[nH]c1=O)C(=O)O [S(-)-Willardiine] | 1.007 ± 0.0058 | 1.023 ± 0.0058 | 0.847 ± 0.28 | 1.02 ± 0.015 | 1.002 ± 0.007 | 1.007 ± 0.0058
27 | c1ccc2c(c1)[I+]c1ccccc1-2 [Diphenyleneiodonium chloride] | 0.45 ± 0.015 | 0.0556 ± 0.0019 | 0.649 ± 0.014 | 0.0883 ± 0.044 | 0.232 ± 0.015 | 0.00555 ± 0.0077
28 | CN1CC[C@]2(CCN3CCc4c(oc5ccccc45)[C@@H]3C2)N(C)C1=O | 1.003 ± 0.0058 | 0.974 ± 0.015 | 1.01 | 0.889 ± 0.24 | 1.013 ± 0.0058 | 1.02 ± 0.015
29 | CCN(CC)C(=O)N[C@H]1C[C@@H]2c3cccc4[nH]cc(c34)C[C@H]2N(C)C1 [S(+)-Terguride] | 0.989 ± 0.011 | 1.01 ± 0.02 | 0.79 ± 0.37 | 0.996 ± 0.016 | 0.9953 ± 0.0015 | 0.993 ± 0.0056
30 | Cc1c(C(=O)c2cccc3ccccc23)c2cccc3c2n1[C@H](CN1CCOCC1)CO3 [( R)-(+)-WIN 55,212-2 mesylate] | 1.004 ± 0.01 | 0.0209 ± 0.0039 | 1.01 ± 0.029 | 0.016 ± 0.002 | 1.013 ± 0.0058 | 0.00693 ± 0.00096
31 | CCCn1c(C)c(C(=O)c2cccc3ccccc23)c2ccccc21 | 1.001 ± 0.0083 | 1.03 ± 0.023 | 1.007 ± 0.0058 | 1.06 ± 0.09 | 0.9977 ± 0.004 | 1.01 ± 0.023
32 | CCC(=O)CCCCC[C@@H]1NC(=O)[C@H]2CCCCN2C(=O)[C@H]([C@@H](C)CC)NC(=O)[C@H](Cc2cn(OC)c3ccccc23)NC1=O [Apicidin] | 0.387 ± 0.16 | 0.954 ± 0.041 | 0.644 ± 0.15 | 0.983 ± 0.03 | 0.0476 ± 0.028 | 0.96 ± 0.022
